Test results: ChEMBL document CHEMBL1157539, “Thousands of chemical starting points for antimalarial lead identification” (Nature, 2010)

Assays:
Format in all cases: functional
Plasmodium falciparum [1] = assay: GSK_TCMDC: Inhibition of Plasmodium falciparum 3D7 in whole red blood cells, using parasite LDH activity as an index of growth. Test compounds present at 2uM
Plasmodium falciparum [2] = assay: GSK_TCMDC: Inhibition of Plasmodium falciparum Dd2 in whole red blood cells, using parasite LDH activity as an index of growth. Test compounds present at 2uM
HepG2 = assay: GSK_TCMDC: Percent inhibition of human HepG2 cell line. Test compounds present at 10uM.

Row | Compound | Inhibition (Plasmodium falciparum [1]) [%] | Inhibition (Plasmodium falciparum [2]) [%] | Inhibition (HepG2) [%]
1 | CCNc1cc(C(=O)N[C@@H](Cc2ccccc2)[C@H](O)CNC2(C)CCCCC2)cc(N2CCCCS2(=O)=O)c1.Cl | 100 | 98 | 13
2 | NCc1ccc(CNCc2cccc(-c3cccc(-c4nc5cc(F)ccc5[nH]4)c3)c2)cc1.O=C(O)C(F)(F)F | 100 | 34 | 15
3 | O=S(=O)(c1cccc(C(F)(F)F)c1)N1CCC(CO)(Cc2cccc(C(F)(F)F)c2)CC1 | 100 | 79 | 3
4 | NC1CCCN(Cc2cccc(-c3cccc(-c4nc5ccccc5[nH]4)c3)c2)C1.O=C(O)C(F)(F)F (centres undefined) | 100 | 61 | 24
5 | COC(=O)c1ccc(Nc2nccc(Nc3ccc(Oc4ccccc4)cc3)n2)cc1.Cl | 93 | 15 | 0
6 | COc1ccc2c(c1)CC(CNC[C@H](O)c1cccc(Cl)c1)CC2 (some centres undefined) | 94 | 73 | 1
7 | CN1CCCC1CCNCc1ccc(-c2ccc(CNCCc3ccccc3)cn2)cc1.O=C(O)C(F)(F)F (centres undefined) | 100 | 99 | 25
8 | COc1cc(Nc2ccnc3ccc(C(F)(F)F)cc23)ccc1OCCCc1ccccc1 | 99 | 51 | 11
9 | Cl.O=C(NCCCCN1CCC(c2ccc(OC(F)(F)F)cc2)CC1)c1ccc(NC(=O)c2ccc(Cl)cc2)cc1 | 99 | 98 | 24
10 | CCCCCCCCc1c(C)[nH]c(C)c(Cl)c1=O | 96 | 95 | 0
11 | NC(=O)C1CCN(Cc2ccc(-c3ccc(-c4nc5cc(C(F)(F)F)ccc5[nH]4)cc3)cc2)CC1.O=C(O)C(F)(F)F | 100 | 90 | 25
12 | CCCCOc1cc2c(cc1OCC)C(C=Cc1ccc(Cl)cc1Cl)=NCC2.Cl | 97 | 95 | 0
13 | COc1ccc2ncc(F)c(CCN3CC4CCCC4(CNCc4ccc5c(n4)NC(=O)CS5)C3)c2n1.Cl (centres undefined) | 87 | 28 | 18
14 | COc1ccc(C2C(C(=O)Nc3ccc(C)cc3Br)c3ccccc3C(=O)N2C)cc1 (centres undefined) | 96 | 2 | 4
15 | CNC(=O)c1cnc(Nc2ccc(N3CCN(C)CC3)cc2)nc1Nc1cccc(OC)c1.O=C(O)C(F)(F)F | 100 | 100 | 19
16 | COc1cc2c(Nc3ccc(Br)cc3F)ncnc2cc1OCC1CCN(C)CC1.Cl | 97 | 16 | 10
17 | CC(C)CC(=O)N(Cc1ccc(-c2ccc(CNC3Cc4ccccc4C3)cc2)cc1)C1CCNCC1.O=C(O)C(F)(F)F | 85 | 65 | 20
18 | COC(=O)c1cc(C(=O)CN(Cc2ccccc2)C(C)C)ccc1O.Cl | 97 | 0 | 7
19 | O=C(Nc1ccccc1)N(Cc1cccc(-c2ccc(CNCc3ccc4c(c3)OCO4)cc2)c1)C1CCN(Cc2ccccc2)CC1.O=C(O)C(F)(F)F | 100 | 82 | 27
20 | COc1ccc2nccc([C@@H](O)CN3CCC(NCc4nc5c(cc4F)SCC(=O)N5)C(F)C3)c2c1.Cl (some centres undefined) | 95 | 49 | 9
21 | Nc1cc(-c2ccc3c(N)nccc3c2)ccc1Cl | 91 | 4 | 1
22 | S=C(NCCc1ccccc1)Nc1ccc2ncsc2c1 | 96 | 3 | 0
23 | COc1ccc(CN2CCC(CNCCc3ccccc3Oc3ccccc3)CC2)cc1.O=C(O)C(F)(F)F | 85 | 56 | 99
24 | Cl.N#Cc1ccc2c(c1)CCN(CCC1CCC(NC(=O)Nc3ccnc4ccccc34)CC1)C2 (centres undefined) | 100 | 77 | 38
25 | CCCC(=O)c1cnc2c(Oc3cc(Cl)ncn3)cccc2c1Nc1ccccc1C | 99 | 85 | 6
26 | O=C(CCc1c[nH]cn1)Nc1ccc(-c2cccc(-c3nc4ccccc4[nH]3)c2)cc1 | 100 | 42 | 12
27 | CCOC(=O)c1c(CN2CCCC2)n(-c2ccccc2)c2cc(Br)c(O)cc12 | 83 | 53 | 0
28 | Fc1cc(Cl)ccc1Nc1ccnc2cc(-c3ccc(CN4CCSCC4)o3)ccc12 | 100 | 99 | 17
